From PubChem BioAssay
Shown are actives, neighbours in structure and some others; about 1.2% of the full set was active somewhere.
RGS7-Gao reg: human RGS7-Galphao interaction regulation; P09471; Multiplexed bead flow cytometry, RGS7-Galphao binding; actives lie on both sides; binding response (% of control), % at 10 µM; 0.35% of 220,000 active; in the data active = binding response below about 49% or above about 150%; inconclusive = no clear call, values can overlap the other calls; inactive = in between;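 note: fluorescent Galphao held in activated GDP-AlF4 state binding bead-coupled RGS7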
Target sequence (P09471 whole entry, looked up): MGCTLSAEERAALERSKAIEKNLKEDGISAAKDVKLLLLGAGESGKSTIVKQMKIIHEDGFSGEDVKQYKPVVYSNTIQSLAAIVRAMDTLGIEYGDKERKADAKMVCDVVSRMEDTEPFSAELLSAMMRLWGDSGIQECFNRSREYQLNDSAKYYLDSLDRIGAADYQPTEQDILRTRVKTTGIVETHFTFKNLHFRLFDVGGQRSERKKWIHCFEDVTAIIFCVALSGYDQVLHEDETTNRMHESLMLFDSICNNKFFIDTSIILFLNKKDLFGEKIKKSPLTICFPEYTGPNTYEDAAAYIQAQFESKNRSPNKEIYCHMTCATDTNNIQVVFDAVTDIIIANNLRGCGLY
GSH bead fluor: compound fluoresces at 488/530 nm on GSH beads | GSH beads flow cytometry, compound fluorescence 488/530 nm; stronger effect = higher value | fluorescence (KMESF) at 10 µM | 0.25% of 190,000 active; in the data active = fluorescence above about 89;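 note: glutathione beads carrying GST-tagged Bcl family fusion proteins plus one bare bead set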
RGS16-Gao HTS: RGS16-Galphao interaction regulator (human); bead-based flow cytometry RGS16-Galphao binding, fluorescence; actives lie on both sides; 0.38% of 220,000 active; O15492+P09471; binding response (% of control), % at 10 µM; call rule not given here;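 note: Galphao activated by GDP with aluminum fluoride before binding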
Target sequence (O15492 whole entry, looked up): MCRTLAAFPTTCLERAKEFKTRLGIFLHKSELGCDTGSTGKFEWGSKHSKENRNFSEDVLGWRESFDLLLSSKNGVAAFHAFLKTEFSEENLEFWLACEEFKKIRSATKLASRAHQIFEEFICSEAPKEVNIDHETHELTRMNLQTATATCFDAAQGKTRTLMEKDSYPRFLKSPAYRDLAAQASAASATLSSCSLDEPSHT
Target sequence (P09471 whole entry, looked up): as the sequence (P09471 whole entry, looked up) above
Avidin fluor: avidin bead compound fluorescence profile. 0.38% of 220,000 active. fluorescence (KMESF) at 10 µM. Avidin beads, compound fluorescence 488/530 nm, flow cytometry; stronger effect = higher value; in the data active = fluorescence above about 47
RGS4-Gao reg: human RGS4-Galphao interaction regulation; P09471; Multiplexed bead flow cytometry, RGS4-Galphao binding; actives lie on both sides; binding response (% of control), % at 10 µM; 0.33% of 220,000 active; in the data active = binding response below about 49% or above about 150%; inactive = in between;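 note: fluorescent Galphao activated with aluminum fluoride binding bead-coupled RGS4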
RGS8-Gao: regulators of human RGS8-Galphao interaction; P09471; multiplexed bead flow cytometry, RGS8-Galphao binding; actives lie on both sides; response (percent of control binding), % at 10 µM; 0.34% of 220,000 active; in the data active = response below about 60% or above about 140%; inactive = in between;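 note: Galphao activated as the GDP aluminium fluoride complex binding bead-coupled RGS8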
Numbers stand for hits.

O=C(CCCc1ccccc1)NCc1ccc(F)cc1 was read as RGS7-Gao reg inactive, GSH bead fluor inactive, RGS16-Gao HTS inactive, Avidin fluor inactive, RGS4-Gao reg inactive and RGS8-Gao inactive.
O=[N+]([O-])c1ccc2nc(SCc3ccccc3Cl)sc2c1 was read as RGS7-Gao reg inactive, GSH bead fluor inactive, RGS16-Gao HTS inactive, Avidin fluor inactive, RGS4-Gao reg inactive and RGS8-Gao inactive.
Screening CC(=O)Nc1ccc(S(=O)(=O)N2CCOCC2)cc1 returned RGS7-Gao reg inactive, GSH bead fluor 140, RGS16-Gao HTS inactive, Avidin fluor inactive, RGS4-Gao reg inactive and RGS8-Gao inactive.
For c1ccc(-c2onc3c2CCCC3)cc1 the results were RGS7-Gao reg inactive, GSH bead fluor 242, RGS16-Gao HTS inactive, Avidin fluor inactive, RGS4-Gao reg inactive and RGS8-Gao inactive.
Screening COC(=O)CSc1nnc(SCc2ccc(OC)cc2)s1 returned RGS7-Gao reg inactive, GSH bead fluor inactive, RGS16-Gao HTS inactive, Avidin fluor 50, RGS4-Gao reg inactive and RGS8-Gao inactive.
Screening CCN(C(=O)CSc1nnnn1-c1cc(C)ccc1OC)C1CCS(=O)(=O)C1 (stereo unspecified) returned RGS7-Gao reg inactive, GSH bead fluor 267, RGS16-Gao HTS inactive, Avidin fluor inactive, RGS4-Gao reg inactive and RGS8-Gao inactive.
`O=C1COc2ccc(C(=O)COC(=O)c3ccc4ccccc4n3)cc2N1` gave RGS7-Gao reg inactive, GSH bead fluor inactive, RGS16-Gao HTS inactive, Avidin fluor inactive, RGS4-Gao reg inactive and RGS8-Gao inactive.
Screening O=C(/C=C/c1ccc(O)cc1)c1ccccc1 returned RGS7-Gao reg inconclusive, RGS16-Gao HTS inactive, Avidin fluor inactive, RGS4-Gao reg inactive and RGS8-Gao inactive.
`O=S(=O)(N/N=C\c1cccnc1)c1ccccc1` gave RGS7-Gao reg inactive, GSH bead fluor 352, RGS16-Gao HTS inactive, Avidin fluor inactive, RGS4-Gao reg inactive and RGS8-Gao inactive.
`CC(C)C12CN3CC(C(C)C)(CN(C1)C3c1ccccc1)C2O` (stereo unspecified) gave RGS7-Gao reg inactive, GSH bead fluor 253, RGS16-Gao HTS inactive, Avidin fluor inactive, RGS4-Gao reg inactive and RGS8-Gao inactive.
For COc1ccc(C(=O)NNC2=CC(=O)CC(C)(C)C2)cc1OC the results were RGS7-Gao reg inactive, GSH bead fluor inactive, RGS16-Gao HTS inactive, Avidin fluor inactive, RGS4-Gao reg inactive and RGS8-Gao inactive.
For O=c1c2ccccc2nnn1CSc1ccccc1 the results were RGS7-Gao reg inactive, GSH bead fluor inactive, RGS16-Gao HTS inactive, Avidin fluor inactive, RGS4-Gao reg inactive and RGS8-Gao inactive.
For Cc1noc2ncnc(Sc3ccc(Br)cc3)c12 the results were RGS7-Gao reg inconclusive, GSH bead fluor inactive, RGS16-Gao HTS inactive, Avidin fluor inactive, RGS4-Gao reg inactive and RGS8-Gao inactive.
`CC1NC(=O)NC1CCCCC(=O)O` (stereo unspecified) gave RGS7-Gao reg inactive, GSH bead fluor 243, RGS16-Gao HTS inactive, Avidin fluor inactive, RGS4-Gao reg inactive and RGS8-Gao inactive.
Cn1c2ccccc2c2c(C(=O)N3CCN(C(=O)c4ccco4)CC3)cn(C3CCCCC3)c(=O)c21 was read as RGS7-Gao reg inactive, GSH bead fluor 149, RGS16-Gao HTS inactive, Avidin fluor inactive, RGS4-Gao reg inactive and RGS8-Gao inactive.
Screening O=C(Cn1cnc2ccccc21)OCC(=O)N1CCCc2ccccc21 returned RGS7-Gao reg inactive, GSH bead fluor 253, RGS16-Gao HTS inactive, Avidin fluor inactive, RGS4-Gao reg inactive and RGS8-Gao inactive.
Nc1[nH]nc2nc(-c3ccccc3)[nH]c(=O)c12 was read as RGS7-Gao reg inconclusive, RGS16-Gao HTS inactive, Avidin fluor inactive, RGS4-Gao reg inactive and RGS8-Gao inactive.
Screening COC(=O)c1ccccc1NC(=O)CSc1nc(O)cc(=O)n1C1CCCC1 returned RGS7-Gao reg inactive, GSH bead fluor inactive, RGS16-Gao HTS inactive, Avidin fluor 54, RGS4-Gao reg inactive and RGS8-Gao inactive.
For Nc1c(-c2cccc([N+](=O)[O-])c2)nc2ccccn12 the results were RGS7-Gao reg inactive, GSH bead fluor inactive, RGS16-Gao HTS inactive, Avidin fluor inactive, RGS4-Gao reg inactive and RGS8-Gao inactive.
O=C1C(c2ccnc3ccccc23)=C(O)c2ccccc21 was read as RGS7-Gao reg inactive, GSH bead fluor 128, RGS16-Gao HTS inactive, Avidin fluor inactive, RGS4-Gao reg inactive and RGS8-Gao inactive.
Screening NC(N)=NC(N)=Nc1ccc2ccccc2c1 returned RGS7-Gao reg inactive, GSH bead fluor inactive, RGS16-Gao HTS inactive, Avidin fluor inactive, RGS4-Gao reg inactive and RGS8-Gao inactive.
For CCN(C(=O)CSc1nc2ccccc2n1CCc1ccccc1)C1CCS(=O)(=O)C1 (stereo unspecified) the results were RGS7-Gao reg inactive, GSH bead fluor inactive, RGS16-Gao HTS inactive, Avidin fluor inactive, RGS4-Gao reg inactive and RGS8-Gao inactive.
O=C(CN1C(=O)NC2(CCCCCC2)C1=O)N1CCN(S(=O)(=O)c2ccc(Cl)cc2)CC1 was read as RGS7-Gao reg inactive, GSH bead fluor inactive, RGS16-Gao HTS inactive, Avidin fluor 49, RGS4-Gao reg inactive and RGS8-Gao inactive.
For C/C(=N\NC(=O)CSCc1ccc(Cl)cc1)c1ccc2c(c1)OCCO2 the results were RGS7-Gao reg inactive, GSH bead fluor inactive, RGS16-Gao HTS inactive, Avidin fluor inactive, RGS4-Gao reg inactive and RGS8-Gao inactive.
Screening O=C(CSc1cccc(C(F)(F)F)c1)N1CCN(S(=O)(=O)c2ccccc2)CC1 returned RGS7-Gao reg inactive, GSH bead fluor 265, RGS16-Gao HTS inactive, Avidin fluor inactive, RGS4-Gao reg inactive and RGS8-Gao inactive.
Screening CC1CCN(C(c2ccc(N(C)C)cc2)c2nnnn2Cc2ccc(F)cc2)CC1 (stereo unspecified) returned RGS7-Gao reg inactive, GSH bead fluor 251, RGS16-Gao HTS inactive, Avidin fluor inactive, RGS4-Gao reg inactive and RGS8-Gao inactive.
`COc1ccc(/C=C(\NC(=O)c2ccccc2)C(=O)NNC(=O)CCN2CCOCC2)cc1` gave RGS7-Gao reg inactive, GSH bead fluor inactive, RGS16-Gao HTS inactive, Avidin fluor inactive, RGS4-Gao reg inactive and RGS8-Gao inactive.
`COc1ccc2nc(SCC(=O)Nc3ccccc3C)[nH]c2c1` gave RGS7-Gao reg inactive, GSH bead fluor inactive, RGS16-Gao HTS inactive, Avidin fluor 64, RGS4-Gao reg inactive and RGS8-Gao inactive.
Screening Cc1c(Cl)cccc1NC(=O)C1Cc2ccccc2CN1C(=O)c1ccccc1 (stereo unspecified) returned RGS7-Gao reg inactive, GSH bead fluor inactive, RGS16-Gao HTS inactive, Avidin fluor inactive, RGS4-Gao reg inactive and RGS8-Gao inactive.
For COC(=O)CC1C(=O)NCCN1C(=O)CSc1nnc(Nc2ccc(C)cc2)s1 (stereo unspecified) the results were RGS7-Gao reg inactive, GSH bead fluor 260, RGS16-Gao HTS inactive, Avidin fluor inactive, RGS4-Gao reg inactive and RGS8-Gao inactive.
